Measured values reported in PubChem BioAssay (NCI).
About 79,000 compounds went through this panel and 15% of them were active in at least one assay; those are over-represented in the sample as a whole. Cut-off read from the data, not from the text of the source: active = growth inhibition above about 70%; inactive = the rest.

What was measured:
[1] = NCI Yeast Anticancer Drug Screen. Data for the rad50 strain (AID 155);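 note: 0% = growth of vehicle-only cultures of the same strain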; conditions: S. cerevisiae rad50 strain growth inhibition; at 50.0 µM; stronger effect = higher value
Summary of the method: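 Vehicle-treated cultures provide the reference for the growth inhibition reported for compound-exposed, repair-deficient yeast.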

[2] = NCI Yeast Anticancer Drug Screen. Data for the mec2-1 strain (AID 157); conditions: S. cerevisiae mec2-1 strain, at 50.0 µM, stronger effect = higher value
Summary of the method: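 Vehicle-treated cultures served as reference for growth inhibition of compound-exposed mec2-1 yeast.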

[3] = NCI Yeast Anticancer Drug Screen. Data for the sgs1 mgt1 strain (AID 161);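 note: 0% = growth of cultures given vehicle only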; conditions: S. cerevisiae sgs1 mgt1 strain, at 50.0 µM, stronger effect = higher value
Summary of the method: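 Read-out: growth inhibition vs vehicle controls. Cells: mutant yeast strain deficient in DNA damage repair.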

[4] = NCI Yeast Anticancer Drug Screen. Data for the cln2 rad14 strain (AID 165);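 note: 0% = growth equal to vehicle treated cultures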; conditions: S. cerevisiae cln2 rad14 strain, at 50.0 µM, stronger effect = higher value
Summary of the method: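 Each compound was tested on cln2 rad14 yeast. Inhibition of growth was calculated against vehicle-exposed controls.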

[5] = NCI Yeast Anticancer Drug Screen. Data for the bub3 strain (AID 167); conditions: S. cerevisiae bub3 mutant strain, at 50.0 µM, stronger effect = higher value
Summary of the method: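 Mutant yeast screening strain plus compound; vehicle-treated cultures serve as the 0% inhibition reference.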

[6] = NCI Yeast Anticancer Drug Screen. Data for the mlh1 rad18 strain (AID 175); conditions: S. cerevisiae mlh1 rad18 strain growth inhibition; at 50.0 µM; stronger effect = higher value
Summary of the method: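 Vehicle-treated cultures served as the reference for growth inhibition in a yeast strain carrying DNA damage repair alterations exposed to each compound.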

Measured: growth inhibition

CCOC(C)(OCC)c1ccccc1
inactive: [1] -9.15% | [2] 20.6% | [3] -2.1% | [4] 23.5% | [5] 8.55% | [6] 29.4%

O=C(C[n+]1ccccc1)N/N=C(\Cc1nc2ccc([N+](=O)[O-])cc2[nH]c1=O)C(=O)Nc1cc(Cl)c(Cl)cc1Cl
inactive: [1] 24.2% | [2] 10.1% | [3] 2.5% | [4] -27.8% | [5] 16.9% | [6] 9.35%

Cc1ccc(C2(O)c3ccccc3N=NN2C)cc1 (stereo unspecified)
inactive: [1] 2.6% | [2] 0.5% | [3] 4% | [4] -16.8% | [5] 14% | [6] 9.75%

CCCCCCCCOCCS(=O)(=O)O
inactive: [1] 13.4% | [2] -18.6% | [3] -0.15% | [4] -22.6% | [5] -10.8% | [6] 35.8%

Cn1ccnc1CCc1ccc(F)cc1F
inactive: [1] -37.2% | [2] -20.8% | [3] -2.75% | [4] -0.15% | [5] -2.2% | [6] -22.2%

CC(I)CNc1ccc(C(=O)O)c(O)c1 (stereo unspecified)
inactive: [1] 3.7% | [2] -4.9% | [3] 6.15% | [4] 1% | [5] 11.6% | [6] -11.9%

CCCNc1cc2c(cc1Br)-c1ccccc1C2=O
inactive: [1] -18.8% | [2] -3% | [3] -10.2% | [4] -16.1% | [5] 19.1% | [6] -0.65%

COc1cc(-c2cc(=O)c3c(O)c(OC)c(OC)c(OC)c3o2)ccc1O
inactive: [1] 23.4% | [2] 10.2% | [3] -14.8% | [4] 28.4% | [5] 13.1% | [6] 14.9%

O=C(O)Cc1c(-c2ccccc2)nc(=S)[nH]c1-c1[nH]c(=S)nc(-c2ccccc2)c1CC(=O)O
inactive: [1] -15.6% | [2] 10.1% | [3] -17% | [4] -12.3% | [5] 2.15% | [6] 2.25%

Cc1ccc(S(=O)(=O)C(CCC(=O)c2ccccc2)(CCC(=O)c2ccccc2)[N+](=O)[O-])cc1
inactive: [1] -9.05% | [2] -9.45% | [3] -10% | [4] -26% | [5] -1.5% | [6] 0%

C=CCOC(=O)CC=C
inactive: [1] -8.7% | [2] -3.1% | [3] 4.75% | [4] 6.7% | [5] -11.4% | [6] 5.3%

CCOC(=O)c1[nH]n(-c2ccccc2)c(=O)c1/C=N/C(=S)Nc1ccccc1
inactive: [1] -22.3% | [2] -10.6% | [3] -16.6% | [4] -11.8% | [5] -21.3% | [6] -7.85%

Cc1cc2ccccc2n1C
inactive: [1] 4.05% | [2] 5.45% | [3] 39.5% | [4] 10.1% | [5] 31.9% | [6] 18.2%

CCCCCCCCCCCCCCCC(=O)O[C@@H]1[C@@H](C)[C@@]2(O)[C@@H](C=C(CO)C[C@]3(O)C(=O)C(C)=C[C@@H]23)[C@H]2[C@]1(OC(C)=O)[C@]2(C)CO
inactive: [1] 14.8% | [2] 2.75% | [3] 20.1% | [4] 30.9% | [5] 21.1% | [6] -71.2%

CCCCCCCCCCCCCCCCCCOc1c(Cl)c(Cl)c(Cl)c(Cl)c1Cl
inactive: [1] 15.1% | [2] -1.55% | [3] -8.25% | [4] -25.9% | [5] -7.4% | [6] -8.1%

CCc1cc(C(C)(C)C)c(O)c(C(C)(C)C)c1
inactive: [1] 33.6% | [2] 9.65% | [3] 6.25% | [4] 25.2% | [5] 8.4% | [6] 35.4%

NC(=O)c1ncn(C2OC(CO)C(O)C2O)c1NC=O (stereo unspecified)
inactive: [1] 1.95% | [2] -3.9% | [3] -2.25% | [4] 7.6% | [5] 9.85% | [6] 17.9%

O=C(O)c1ccc(C2C(=O)N[C@@H]3CCC[C@H]23)cc1 (stereo partly specified)
inactive: [1] -33% | [2] -5.75% | [3] -22.1% | [4] 6.05% | [5] -12.9% | [6] -32.1%

CC(=O)c1c(C)cc(C(C)(C)C)cc1C
inactive: [1] 18.4% | [2] -1.1% | [3] 12.8% | [4] -0.55% | [5] 9.3% | [6] 13.8%

COc1ccc(NC(=O)NCc2ccc(C)cc2)cc1
inactive: [1] 4.45% | [2] 33.8% | [3] 33.8% | [4] -5.5% | [5] 7.85% | [6] 26.9%

N#CC(C(=O)CCCC(=O)Nc1ccccc1[N+](=O)[O-])c1ccc(Cl)cc1Cl (stereo unspecified)
inactive: [1] -10.2% | [2] -22.6% | [3] -36.8% | [4] -41.5% | [5] 0.65% | [6] -26.6%

O=S(=O)(O)c1cccc2cccc(Nc3ccccc3)c12
inactive: [1] -0.5% | [2] 0.35% | [3] 8.85% | [4] -33.1% | [5] -14.8% | [6] 25.4%

O=C(CC1=NC2NN(c3ccccc3)C(=O)C2=C1CC(=O)c1ccc(F)cc1)c1ccc(F)cc1 (stereo unspecified)
inactive: [1] 40.2% | [2] 20.6% | [3] 23.2% | [4] 13.1% | [5] 5.65% | [6] 38.9%

C=C(Br)C[N+](CC)(CC)CC
inactive: [1] -14.3% | [2] -3.3% | [3] -9.4% | [4] 15.8% | [5] -8.85% | [6] -9.25%

COC(=O)C1(O)CC(=O)CCC1c1ccc(OC)cc1 (stereo unspecified)
inactive: [1] 9.75% | [2] -1.35% | [3] -14.8% | [4] -10.3% | [5] -38% | [6] -17.1%

c1cc(CSC2=NCCN2)ccc1CSC1=NCCN1
inactive: [1] -8% | [2] 9.25% | [3] -9.2% | [4] -24.3% | [5] 8.9% | [6] -3.85%

CCCCCOC(=S)S
inactive: [1] -2.6% | [2] 11.8% | [3] 32.7% | [4] -12.1% | [5] 13.4% | [6] 29.9%

Cc1cc(N(CCC#N)CCC#N)ccc1C=Nc1ccc(C(=O)NN2C(=O)/C(=C/c3ccc(N(CCC#N)CCC#N)cc3)N=C2c2cc([N+](=O)[O-])ccc2Cl)cc1
inactive: [1] 17.9% | [2] 10.1% | [3] 2.6% | [4] 24% | [5] 4.7% | [6] 7.8%

Cc1c(Cl)ccc2c1NC(=O)C2(O)C1Cc2ccccc2C1=O (stereo unspecified)
inactive: [1] 44.5% | [2] 21.1% | [3] 37.5% | [4] 34% | [5] 15.1% | [6] 28%

Nc1nc(SCC(=O)c2ccc(Br)cc2)c2[nH]cnc2n1
inactive: [1] 23.2% | [2] 3.35% | [3] -10.9% | [4] 10.1% | [5] 23.1% | [6] 26.9%

COC(=O)C[C@@]1(C(=O)OC)[C@@H](C(=O)OC)C(C(=O)OC)=NN1C
inactive: [1] -5.35% | [2] -18.4% | [3] 0.85% | [4] -49% | [5] 18.1% | [6] -4.45%

COc1ccc2c(c1OC)CN1CCc3cc4c(cc3C1=C2)OCO4
inactive: [1] 15.9% | [2] -3.95% | [3] -9.95% | [4] 2.35% | [5] 8.15% | [6] 12.9%

CCCCCO/C=C/CN1CCOCC1
inactive: [1] 8.85% | [2] 15.2% | [3] 3.1% | [4] -8.5% | [5] 11.8% | [6] -3.2%

CC(c1ccccc1)N1COc2cc3c(cc2C1)OCN(C(C)c1ccccc1)C3 (stereo unspecified)
inactive: [1] -21.2% | [2] -2.95% | [3] -29.8% | [4] -11.8% | [5] -6.8% | [6] -17.4%

CCC(=O)Oc1ccccc1OC(=O)CC
inactive: [1] 35.9% | [2] 18.3% | [3] 21% | [4] 11.6% | [5] 1.9% | [6] 45.2%

O=C1CCCCCC1
inactive: [1] 9.95% | [2] -8.9% | [3] 11.2% | [4] -19.2% | [5] -4.45% | [6] 3.4%

Nc1c2cc3ccc2nc2ccc(cc12)OCCOCCOCCOCCOCCOCCO3
inactive: [1] -3.05% | [2] -16.1% | [3] -9.55% | [4] -12% | [5] -0.35% | [6] -21.2%

CN(C)NC(=O)Nc1cccc2ccccc12
inactive: [1] -25.2% | [2] -22.3% | [3] -6.15% | [4] -22.4% | [5] -26.9% | [6] -20.4%

Cc1ccc(S(=O)(=O)N(C)c2c(N)n(C)c(=O)n(C)c2=O)cc1
inactive: [1] 2.3% | [2] 5.75% | [3] 0.7% | [4] -49.3% | [5] -5.55% | [6] -4.4%

CC(C)(C)CC(C)(C)c1ccc(OCc2ccc(C(F)(F)F)cc2)cc1
inactive: [1] 14.2% | [2] 10.9% | [3] 5.1% | [4] 13.4% | [5] -4.8% | [6] -1.7%

CN(C)c1ccc(C(=Cc2ccccc2)c2ccc(N(C)C)cc2)cc1
inactive: [1] -0.9% | [2] 18.3% | [3] -2.8% | [4] -63.6% | [5] 0.8% | [6] 5.5%
